Experimental data from PubChem BioAssay (NCI).
Where “and” joins values, the source holds several entries; their conditions need not be identical. Equal entries are not always repeated. About 83,000 compounds went through this panel and 20% of them were active in at least one assay; those are over-represented in the sample as a whole.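 Interpretation: 100, growth as untreated; towards 0, rising growth inhibition; 0, no net growth; 0 to -100, cell death. Compounds scoring below 10 were considered active.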 Calls of active or inactive are those of the source.

System: MDA-MB-468 breast
Assay: NCI-60 one-dose screen, 48 h (100 = growth as untreated, 0 = no growth, -100 = all killed)
Conditions: 10 µM unless noted

| Compound | growth |
| --- | --- |
| CCCCCCC(O)(c1ccc(F)cc1)C(CN1CCOCC1)c1ccccc1 (stereo unspecified) | 28% (inactive) |
| CC1(CO)CCCC1NCCNC1CCCC1(C)CO (stereo unspecified) | 104% (inactive) and 95.5% (inactive) |
| Cc1cc2c3c(cccc3c1)C(=O)c1ccccc1-2 | 63.7% (inactive) |
| CCOc1ccc(NC(=O)CSc2oc(-c3ccccc3)nc2S(=O)(=O)c2ccc(F)cc2)cc1 | 58.4% (inactive) |
| CCOC(=O)c1cnn(CC(O)c2ccc(F)cc2)c1NC(=O)Nc1ccccc1F (stereo unspecified) | 85.8% (inactive) |
| CCC(=C(c1ccc(OCCN(C)C)cc1)c1ccc(OCCN(C)C)cc1)c1ccc(Cl)cc1 | -82.8% (active) |
| C=C(C)[C@@H]1CC[C@]2(C(=O)O)CC[C@]3(C)[C@H](CC[C@@H]4[C@@]5(C)C[C@@H](CC#Cc6ccc(Br)cc6)C(=O)C(C)(C)[C@@H]5CC[C@]43C)[C@@H]12 | 6.26% (active) |
| Cc1c(Cl)cccc1N=C=S | 97.8% (inactive) |
| CC(C)(C)c1ccc(OCCCCCCCN2CCNCC2)cc1 | -54% (active) |
| COC(=O)c1ccc2c(c1)Oc1ccc(Cl)cc1-c1cc(C)nn1-2 | 87% (inactive) |
| Nc1c(C(=O)NC2CCCCC2)sc2nc3c(cc12)C(=O)CCC3 | 86.1% (inactive) |
| CN1CCC(n2cc(Nc3ncc4c(=O)n(-c5c(Cl)cccc5Cl)cc(Br)c4n3)cn2)CC1 | 12.7% (inactive) |
| CCCCCCCCCCCCCCCc1cc(O)ccc1[N+](=O)[O-] | 111% (inactive) |
| CN(C)Cc1ccccn1 | 105% (inactive) |
| CN(C)CCC(=O)c1ccc(O)cc1 | 107% (inactive) |
| COc1ccc(/C=C2\CCC3C(CCCC34OCCO4)C2=O)cc1 (stereo unspecified) | 70.5% (inactive) |
| O=C(O)COc1ccc(OCC(=O)O)cc1 | 2.23% (active) |
| C=C(C)[C@@H]1CC[C@]2(C(=O)N3CCN(C)CC3)CC[C@]3(C)[C@H](CC[C@@H]4[C@@]5(C)CCC(=O)C(C)(C)[C@@H]5CC[C@]43C)[C@@H]12 | 77.3% (inactive) |
| O=C(NCCCNS(=O)(=O)c1ccc(Cl)cc1)Nc1ccc(-n2cc(-c3ccncc3)c(-c3ccc(Cl)c(O)c3)n2)cc1 | 47.6% (inactive) |
| O=C1/C(=C/c2ccc([N+](=O)[O-])s2)Oc2ccccc21 | -34.1% (active) |
| COc1ccccc1NC1=C(N2CCCCC2)C(=O)c2ccccc2C1=O | 65.9% (inactive) |
| CCN(CC)CCNc1ccc(Cl)cc1Cl | 108% (inactive) |
| COc1ccc([C@@H]2[C@@H](O)C(=O)N2c2cc(OC)c(OC)c(OC)c2)cc1Cl | 22.8% (inactive) |
| CN1CCN(CCOc2ccc(-c3cnc4c(-c5cccc(F)c5F)cnn4c3)cc2)CC1 | 94.8% (inactive) |
| COc1ccc2c(O)c(/C=C3\N=Nc4ccccc43)oc2c1C[C@H]1CCNC[C@H]1F | 75.6% (inactive) |
| O=C(Nc1ccc(-n2cc(-c3ccncc3)c(-c3ccc(O)c(Cl)c3)n2)cc1)c1ccc(Cl)c(Cl)c1 | 39.9% (inactive) |
